PubChem BioAssay AID463173 (ICCB-Longwood Screening Facility, Harvard Medical School, 2010)
Where “and” joins values, the source holds several entries; their conditions need not be identical. Equal entries are not always repeated. The campaign covered roughly 52,000 compounds. About 1,700 (3.3%) were called active. Rule as the data show it: active = survival mostly below about 52% (no sharp cut-off); inactive = mostly above about 56%. The entries come from a sample that favours actives as a whole. Where a structure was tested more than once in an assay, its records may differ in their call.

What follows are compounds tested on Wild type (assay: growth inhibition of S. aureus wild type versus tarO mutant, primary screen, teichoic acid synthesis inhibitors, RN4220, OD600 (AID 463173)). Details: S. aureus RN4220 wild type/DeltatarO growth, OD600, 18 h, stronger effect = lower value, screened at 18.75 µg/mL (by protocol).

Compound | survival
CCCn1c(SCC(O)c2ccccc2)nc2ccccc21 (stereo not given) | 86% (inactive)
CCOc1ccc(S(=O)(=O)c2c(C(=O)c3ccc(C)c(C)c3)cnc3ccccc23)cc1 | 80% (inactive)
COC(=O)c1c(NC(=O)Cc2coc3cc(C)ccc23)sc2c1CCC2 | 106% (inactive)
COc1cc(C(c2nnnn2Cc2ccco2)N2CCN(C3CCCC3)CC2)cc(OC)c1OC (stereo not given) | 107% (inactive)
Cc1nn(C(=O)COc2ccccc2)c(C)c1Sc1ccccc1 | 94% (inactive)
COc1ccc(C(=O)NCc2nc(-c3cccc(C)c3)no2)cc1OC | 113% (inactive)
COCCCNC(=O)CCn1c(=O)c2ccccc2n(CC(=O)Nc2c(C)cc(C)cc2C)c1=O | 84% (inactive)
CCc1ccc(C(=O)c2cn(CC(=O)Nc3cc(OC)ccc3OC)c3nc(C)ccc3c2=O)cc1 | 124% (inactive)
Cc1ccc(C)c(Cn2c(=O)n(Cc3ccc4c(c3)OCO4)c(=O)c3oc4ccccc4c32)c1 | 89% (inactive)
O=C1c2[nH]nc(-c3ccccc3O)c2C(c2ccccc2F)N1Cc1cccnc1 (stereo not given) | 94% (inactive)
CCCN(CCC)CC(O)Cn1cc(/C=C/C(=O)c2ccc(Br)cc2)c2ccccc21 (stereo not given) | 85% (inactive)
O=C(NCCC1=CCCCC1)c1ccc2c(=O)n3nc(Nc4ccccc4)sc3nc2c1 | 72% (inactive)
CC(C)CCOc1ccccc1Cn1c(=O)sc2ccccc21 | -1% (active)
COC(=O)c1cc(S(=O)(=O)N2CCN(c3ccc(C)cc3C)CC2)cn1C | 65% (inactive)
COc1ccc(C2=C(Nc3ccc(C)cc3C)c3ccccc3C2=O)cc1 | 76% (inactive)
Cc1oc(-c2ccccc2Cl)nc1CS(=O)CC(=O)N1CCN(c2cccc(C(F)(F)F)c2)CC1 (stereo not given) | 129% (inactive)
CC(=O)Nc1ccc(NC(=O)c2cc3c(=O)n(Cc4cccnc4)ccc3nc2C)cc1 | 65% (inactive)
O=C(NCCc1ccc(Cl)cc1)c1ccc(CS(=O)Cc2ccccc2Cl)o1 (stereo not given) | 62% (inactive)
CNC(=S)N(CCN1CCOCC1)Cc1cc2cc(C)c(Cl)cc2[nH]c1=O | 113% (inactive)
Cc1cccc(Cc2c(C)nc3nc(SCC(=O)NCc4ccccc4)nn3c2C)c1 | 71% (inactive)
O=C(CCSCc1ccc(Cl)cc1)NCc1ccc(F)cc1Cl | 79% (inactive)
CNC(=O)C1CCC(Cn2c(=O)c3sccc3n(CC(=O)NCc3ccc(F)cc3)c2=O)CC1 (stereo not given) | 45% (inactive)

Compound | survival
CCCCN(CC)C(=O)CSc1nc2n[nH]c(C)c2c(=N)n1-c1cccc(Cl)c1 | -1% (active)
Cc1c(C(=O)N2CCC(C)CC2)c(S(=O)(=O)Nc2cccc(C(F)(F)F)c2)c(C)n1C | 78% (inactive)
CCc1cccc(C)c1NC(=O)CN1CCN(Cc2ccccc2Cl)S1(=O)=O | 134% (inactive)
Cc1ccccc1Cn1nnc2c(=O)[nH]c(C3CCN(C(=O)c4ccc(F)cc4)CC3)nc21 | 74% (inactive)
O=C(Nc1ccc2oc(=O)ccc2c1)c1cccc(F)c1 | 106% (inactive)
COc1ccc(Cn2ccc3nc(C)c(C(=O)NCc4cccc(OC)c4)cc3c2=O)cc1 | 75% (inactive)
CCCCOc1nnc(-c2ccc(OCC)cc2)c2ccccc12 | -1% (active)
CCCSc1ncc(Cl)c(C(=O)Nc2ccc(S(=O)(=O)N(C)c3ccccc3)cc2)n1 | 84% (inactive)
Cc1ccc(O)c(C(CC(=O)NCC2(c3ccccc3)CCCC2)c2ccccc2)c1 (stereo not given) | 6% (active)
Cc1ccc(-c2nnn(CC(=O)N(CC(=O)NCCC(C)C)c3ccc(F)cc3)n2)cc1 | 84% (inactive)
O=C(/C=C\c1ccco1)Oc1cccc2cccnc12 | 1% (active)
CCN(C(=O)c1cc2c(s1)-c1ccccc1OC2)c1cc(Cl)ccc1OC | 8% (active)
CCN(c1ccc(C)cc1C)S(=O)(=O)c1nnc(NC(=O)c2ccc(F)cc2)s1 | 20% (inactive)
CCOc1ccccc1CN1CCc2nc(N3CCN(C)CC3)ncc2C1 | -4% (active)
COC(=O)c1c(C)oc2ccc(N(C(=O)c3ccncc3)S(=O)(=O)c3cc(C)c(C)cc3C)cc12 | 77% (inactive)
Cc1ccccc1CN1c2ccccc2-c2nc(SCC(=O)NCc3ccccc3)ncc2S1(=O)=O | -3% (active)
CCn1c(CNC(=O)c2ccc(OC)cc2)nnc1SCC(=O)Nc1ccc(C)cc1 | 125% (inactive)
O=C1CC(c2ccccc2)Cc2[nH]c(=O)c(C(=O)Nc3ccc(F)cc3)cc21 (stereo not given) | 75% (inactive)
O=C(CN1CCCC1)Nc1nc(-c2ccc3c(c2)CCN3C(=O)C2CC2)cs1 | 116% (inactive)
COc1ccc(N2CC(NC(=O)CCCc3ccccc3)CC2=O)cc1 (stereo not given) | 0% (active)
Cc1nn(C)c2c1c(C(F)(F)F)cc(=O)n2CC(=O)N1CCCCC1 | 67% (inactive)
Cc1ccc2c(c1)sc1nc(-c3cc4ccccc4oc3=O)cn12 | 76% (inactive)

Compound | survival
O=C(Nc1ccccc1NC(=O)c1cccs1)c1cccs1 | 111% (inactive)
COc1ccc(NC(=O)c2c(NC(=O)c3ccc(Br)cc3)sc3c2CCCC3)cc1 | 157% (inactive)
CCOC(=O)C(C)Sc1nc(-c2ccccc2)ccc1C#N (stereo not given) | 107% (inactive) and 0% (active)
CCCCCOC(=O)CSc1ncnc2c1sc1nc(N3CCOCC3)c3c(c12)CCCC3 | 61% (inactive)
CCOc1ccc(C(=O)NCCc2sc(-c3ccc(OC)c(OC)c3)nc2C)cc1 | 129% (inactive)
CCS(=O)(=O)c1ncc(Cl)c(C(=O)Nc2ccccc2)n1 | 70% (inactive)
Cc1cccc2nc(-c3ccccn3)c(Nc3ccc(F)cc3)n12 | 4% (active)
Cc1cccc(NC(=O)c2oc3ccccc3c2NC(=O)c2cc(=O)c3cc(Cl)ccc3o2)c1 | 85% (inactive)
CCN(c1ncnc2c1cnn2-c1cc(Cl)ccc1C)C1CCCCC1 | 80% (inactive)
Cc1cccn2c(=O)cc(COc3ccc(NC(=O)COc4ccc(F)cc4)cc3)nc12 | 69% (inactive)
CN(C)c1ccc(CNC(=O)C2CCN(c3nc4ccccc4[nH]3)CC2)cc1 | 45% (inactive)
Cc1cc(C)c(S(=O)(=O)N2CCN(Cc3ccc4c(c3)OCO4)CC2)cc1C | 9% (active)
Cc1cccc(CN2CCC(CNC(=O)c3c(C)oc4ncnc(N5CCCCC5)c34)CC2)c1 | 98% (inactive)
Cc1ccc(-c2nc(CCNC(=O)C(=O)Nc3ccc(C)c(C)c3)cs2)cc1 | -3% (active)
COc1ccc(CCNCc2ccc3c(c2)n(C)c(=O)n3C)cc1OC | 111% (inactive)
COc1cc(C(=O)N2CCC(c3ccncc3)CC2)cc(OC)c1OC | 78% (inactive)
CC1=C(C(=O)Nc2ccccc2)C(c2ccc(O)cc2)n2nc(SCc3ccccc3)nc2N1 (stereo not given) | 115% (inactive)
O=S(=O)(c1ccc(-c2csc(=Nc3ccc(OC(F)(F)Cl)cc3)n2CCCO)cc1)N1CCCC1 | 132% (inactive)
Cc1cc(C)cc(OCCCn2c(CCNC(=O)C3CCCCC3)nc3ccccc32)c1 | 27% (active)
COc1ccccc1CNC(=O)CSC1=Nc2ccccc2N=C(c2ccc(F)cc2)C1 | 73% (inactive)
CCC12C=CCN3CCC4(c5ccc(OC)cc5NC4C(O)(C(=O)OC)C1OC(C)=O)C32 (stereo not given) | 100% (inactive)
